This is part of a sample that, as a whole, favours compounds with a hit. Of some 83,000 tested, about 20% had one in any assay.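 Method: cells in 96-well plates; compound added at one concentration; 48 h incubation; percent growth measured; values under 10 scored active.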 Unmarked numbers belong to inactive results. Calls of active or inactive are those of the source.

The assay concerns LOX IMVI melanoma. Kind of assay: NCI-60 one-dose screen, 48 h (100 = growth as untreated, 0 = no growth, -100 = all killed). The conditions noted are these: 10 µM.
For `O=C(N/N=C/c1cc2ccccc2c2ccccc12)c1cc(O)c(O)c(O)c1`, the growth was 47.2%. As for `COc1ccc(-c2nn(-c3cccc(NC(=O)c4cc(C(F)(F)F)cc(C(F)(F)F)c4)c3)cc2-c2ccncc2)cc1Cl`, the growth is 80.3%. The figure for `O=S(=O)(NCCCNc1nccc(-c2c(-c3ccc(F)cc3)nc3sccn23)n1)c1ccc(F)cc1` is 28.3%; for `COc1ccc(-c2nn(-c3cccc(NC(=O)c4ccc(N5CCOCC5)c(C(F)(F)F)c4)c3)cc2-c2ccncc2)cc1Cl` it is 74.2%; for `CCCCCCN1CCN(Cc2ccc(N(CC)CC)cc2)C(=O)C1=O` it is 45.2%.

Turning to `COc1ccc(Oc2nc(NC3CCCC3)nc(Sc3ccc(OC)cc3)n2)cc1`, the growth is 72.6%. Turning to `COc1ccc(-c2nn(-c3cccc(NC(=O)Nc4cccc(C(F)(F)F)c4)c3)cc2-c2ccncc2)cc1Cl`, the growth was 22.6%. For the molecule `COc1ccc(-c2nn(-c3cccc(NC(=O)Nc4ccccc4)c3)cc2-c2ccncc2)cc1Cl`, the growth is 29%. As for `CCOC(=O)c1ccoc1`, the growth is 99.6%. `COc1ccc(/C=C/C(C)=N/OCC(=O)O)cc1`: the growth was 96.9%. The figure for `CN(C)Cc1cn(-c2ncc(-c3ccc(C(F)(F)F)cc3)c(NC3CCCCCC3)n2)nn1` is 95.7%; for `COc1cccc(C(=O)Nc2ccc(CN3CCc4nc5cc(OC)c(OC)cc5cc43)cc2)c1` it is 31.3%; for `O=[N+]([O-])c1cccc(-c2ncc(-c3ccc(Cl)cc3Cl)[nH]2)c1` it is -100% (active). The figure for `CCN(CC)CCSCCN(CC)CC` is 99%.
